Data taken from PubChem BioAssay AID1159580 (chemical genetic matrix, 2015).
In all, about 5,500 compounds went through this assay and about 2,000 (36%) were called active. Not shown: some 18% with an inconclusive outcome. This is one part of the list. Values without a mark were called inactive. Rule as the data show it: active = normalized growth mostly below about 0.91 (no sharp cut-off); inconclusive = no clear call, values can overlap the other calls; inactive = mostly above about 0.92.

Test: chemical genetic growth profiling, strain panel (AID 1159580);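 also: tested at 20 µM; growth read once vehicle control cultures reached saturation at 30 °C; 1 = growth at the plate median or of vehicle wells; lower values mean less growth of the strain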
Details: S. cerevisiae deletion strains, growth OD
[1] = locus YDL101C, strain DUN1, active compounds read low
[2] = locus YHR030C, strain SLT2, active compounds read low

**Q.** What does the source list for `CCOC(=O)c1ccc2nc(N=CNO)sc2c1`?
**A.** normalized growth (locus YAR019C, strain CDC15, active compounds read low): 0.948; normalized growth (locus YBL105C, strain PKC1, active compounds read low): 0.94; normalized growth (locus YBR135W, strain CKS1, active compounds read low): 0.947; normalized growth (locus YBR136W, strain MEC1, active compounds read low): 0.951; normalized growth (locus YBR160W, strain CDC28, active compounds read low): 0.954; normalized growth (locus YDL017W, strain CDC7, active compounds read low): 0.953; normalized growth (locus YDL028C, strain MPS1, active compounds read low): 0.956; normalized growth [1]: 0.973; normalized growth (locus YDL108W, strain KIN28, active compounds read low): 0.946; normalized growth (locus YDL132W, strain cdc53, active compounds read low): 0.946; normalized growth (locus YDL214C, strain PRR2, active compounds read low): 0.905; normalized growth (locus YDR052C, strain DBF4, active compounds read low): 0.961; normalized growth (locus YDR054C, strain cdc34, active compounds read low): 0.938; normalized growth (locus YDR226W, strain ADK1, active compounds read low): 0.958; normalized growth (locus YDR477W, strain SNF1, active compounds read low): 0.913; normalized growth (locus YER123W, strain YCK3, active compounds read low): 0.864; normalized growth (locus YER133W, strain GLC7, active compounds read low): 0.888; normalized growth (locus YFL009W, strain cdc4, active compounds read low): 0.938; normalized growth (locus YFL029C, strain CAK1, active compounds read low): 0.951; normalized growth (locus YFR003C, strain YPI1, active compounds read low): 0.951; normalized growth (locus YFR019W, strain FAB1, active compounds read low): 0.909; normalized growth (locus YFR028C, strain CDC14, active compounds read low): 0.967; normalized growth (locus YGR040W, strain KSS1, active compounds read low): 0.919; normalized growth (locus YGR052W, strain FMP48, active compounds read low): 0.983; normalized growth (locus YGR092W, strain DBF2, active compounds read low): 0.771; normalized growth [2]: 0.961; normalized growth (locus YHR079C, strain IRE1, active compounds read low): 0.964; normalized growth (locus YHR082C, strain KSP1, active compounds read low): 0.986; normalized growth (locus YHR205W, strain SCH9, active compounds read low): 0.886; normalized growth (locus YIL147C, strain SLN1, active compounds read low): 0.945; normalized growth (locus YJL095W, strain BCK1, active compounds read low): 0.977; normalized growth (locus YJL128C, strain PBS2, active compounds read low): 0.94; normalized growth (locus YJL157C, strain FAR1, active compounds read low): 0.881; normalized growth (locus YJR016C, strain ILV3, active compounds read low): 0.948; normalized growth (locus YJR066W, strain TOR1 (second series), active compounds read low): 0.717; normalized growth (locus YJR066W, strain TOR1, active compounds read low): 0.995; normalized growth (locus YKL048C, strain ELM1, active compounds read low): 0.955; normalized growth (locus YKL067W, strain YNK1, active compounds read low): 0.915; normalized growth (locus YKL101W, strain HSL1, active compounds read low): 0.907; normalized growth (locus YKL193C, strain SDS22, active compounds read low): 0.955; normalized growth (locus YKL203C, strain TOR2, active compounds read low): 0.958; normalized growth (locus YLR113W, strain HOG1, active compounds read low): 0.988; normalized growth (locus YLR133W, strain CKI1, active compounds read low): 0.922; normalized growth (locus YLR403W, strain SFP1, active compounds read low): 0.879; normalized growth (locus YML070W, strain DAK1, active compounds read low): 0.892; normalized growth (locus YMR001C, strain CDC5, active compounds read low): 0.951; normalized growth (locus YMR205C, strain PFK2 (second series), active compounds read low): 0.931; normalized growth (locus YMR277W, strain FCP1, active compounds read low): 0.963; normalized growth (locus YNL006W, strain LST8, active compounds read low): 0.945; normalized growth (locus YNL020C, strain ARK1, active compounds read low): 0.911; normalized growth (locus YNL161W, strain CBK1, active compounds read low): 0.951; normalized growth (locus YNL183C, strain NPR1, active compounds read low): 1; normalized growth (locus YNL207W, strain RIO2, active compounds read low): 0.949; normalized growth (locus YNL222W, strain SSU72, active compounds read low): 0.952; normalized growth (locus YNL307C, strain MCK1 (second series), active compounds read low): 0.926; normalized growth (locus YOL078W, strain AVO1, active compounds read low): 0.958; normalized growth (locus YOL136C, strain PFK27, active compounds read low): 0.892; normalized growth (locus YOR061W, strain CKA2, active compounds read low): 0.894; normalized growth (locus YOR119C, strain RIO1, active compounds read low): 0.908; normalized growth (locus YOR231W, strain MKK1, active compounds read low): 0.938; normalized growth (locus YOR329C, strain SCD5, active compounds read low): 0.947; normalized growth (locus YPL031C, strain PHO85, active compounds read low): 0.867; normalized growth (locus YPL153C, strain RAD53, active compounds read low): 0.88; normalized growth (locus YPL204W, strain HRR25, active compounds read low): 0.889; normalized growth (locus YPL209C, strain IPL1, active compounds read low): 0.947; normalized growth (locus YPL256C, strain CLN2, active compounds read low): 1.02; normalized growth (locus YPR025C, strain CCL1, active compounds read low): 0.95; normalized growth (locus YPR106W, strain ISR1, active compounds read low): 0.968; normalized growth (locus YPR111W, strain DBF20, active compounds read low): 0.963; normalized growth (strain NNK1, active compounds read low): 0.96; normalized growth (strain TSCII, active compounds read low): 0.952

**Q.** Which normalized growth (locus YAL013W, strain DEP1, active compounds read low) does the source give for `Cc1oc(C(C)(C)C)cc1C(=O)Nc1ccc([N+](=O)[O-])cc1` here?
**A.** The normalized growth was 0.903 (active).

**Q.** And the normalized growth (locus YBR229C, strain ROT2, active compounds read low)?
**A.** The normalized growth was 0.976.

**Q.** And the normalized growth (locus YCL061C, strain MRC1, active compounds read low)?
**A.** The normalized growth was 0.984.

**Q.** And the normalized growth [1]?
**A.** Its normalized growth is 1.03.

**Q.** And the normalized growth (locus YDR150W, strain NUM1, active compounds read low)?
**A.** Its normalized growth is 0.786 (active).

**Q.** And the normalized growth (locus YEL061C, strain CIN8, active compounds read low)?
**A.** The normalized growth was 0.911.

**Q.** And the normalized growth (locus YGR078C, strain PAC10, active compounds read low)?
**A.** The normalized growth was 0.98.

**Q.** What about the normalized growth [2] of the same compound?
**A.** The normalized growth was 0.584 (active).

**Q.** And the normalized growth (locus YHR087W, strain rtc3, active compounds read low)?
**A.** The normalized growth was 0.958.

**Q.** What about the normalized growth (locus YJR043C, strain POL32, active compounds read low) of the same compound?
**A.** Its normalized growth is 0.966.

**Q.** What about the normalized growth (locus YJR075W, strain HOC1, active compounds read low) of the same compound?
**A.** The normalized growth was 0.974.

**Q.** What about the normalized growth (locus YLR039C, strain RIC1, active compounds read low) of the same compound?
**A.** The normalized growth was 0.678 (active).

**Q.** What about the normalized growth (locus YLR058C, strain SHM2 (second series), active compounds read low) of the same compound?
**A.** Its normalized growth is 0.992.

**Q.** What about the normalized growth (locus YLR085C, strain ARP6, active compounds read low) of the same compound?
**A.** Its normalized growth is 0.813.

**Q.** What about the normalized growth (locus YLR262C, strain YPT6, active compounds read low) of the same compound?
**A.** Its normalized growth is 0.786 (active).

**Q.** What about the normalized growth (locus YML094W, strain GIM5, active compounds read low) of the same compound?
**A.** The normalized growth was 0.873.

**Q.** And the normalized growth (locus YMR219W, strain ESC1, active compounds read low)?
**A.** Its normalized growth is 0.997.

**Q.** What about the normalized growth (locus YMR263W, strain SAP30, active compounds read low) of the same compound?
**A.** The normalized growth was 0.943.

**Q.** What about the normalized growth (locus YMR307W, strain GAS1, active compounds read low) of the same compound?
**A.** The normalized growth was 0.752.

**Q.** And the normalized growth (locus YNL153C, strain GIM3, active compounds read low)?
**A.** The normalized growth was 0.998.

**Q.** What about the normalized growth (locus YNL298W, strain CLA4 (second series), active compounds read low) of the same compound?
**A.** The normalized growth was 0.788 (active).

**Q.** And the normalized growth (locus YNL322C, strain KRE1, active compounds read low)?
**A.** Its normalized growth is 0.996.

**Q.** And the normalized growth (locus YNR030W, strain Alg12, active compounds read low)?
**A.** The normalized growth was 0.816 (active).

**Q.** And the normalized growth (locus YOL006C, strain TOP1, active compounds read low)?
**A.** The normalized growth was 0.88.

**Q.** What about the normalized growth (locus YPL055C, strain LGE1, active compounds read low) of the same compound?
**A.** The normalized growth was 0.688 (active).

**Q.** What about the normalized growth (locus YPL241C, strain CIN2, active compounds read low) of the same compound?
**A.** Its normalized growth is 0.997.

**Q.** What about the normalized growth (locus YPR135W, strain CTF4, active compounds read low) of the same compound?
**A.** The normalized growth was 0.484 (active).
